The list is not random: actives were taken first. Their share in the collection is about 6.8%.
MK inhibit: blocks S. pneumoniae mevalonate kinase | purified MK, PK/LDH-coupled NADH absorbance 340 nm | inhibition, % at 10 µM | 0.48% of 65,000 active;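 active means ranked among the strongest by inhibition in the single 10 µM screen, a fixed top-ranked set picked for dose follow-up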
Autofluor 339: intrinsic fluorescence of library compounds, ex339/em460 – biochemical, MLSMR library, data from DPM-DC assay, artefact control, profiling panel; AID 709; compound autofluorescence, ex339/em460 nm, NADH buffer; stronger effect = higher value; 1 = no-compound wells, NADH background; fluorescence fold increase at 10 µM; 5.5% of 65,000 active;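 active means at 10 µM, mean starting fluorescence two-fold or more over control wells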;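 further: signal is the first read of a kinetic run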
DPM-DC inhibit: S. pneumoniae DPM-DC inhibition; purified DPM-DC, PK/LDH coupled NADH fluorescence; calls only at 10 µM; 0.49% of 65,000 active;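 active means the 320 compounds with the highest percent inhibition in the single-dose primary screen, excluding strongly autofluorescent ones, cut at about 32% in these data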;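 further: kinetic rate of NADH fluorescence loss reporting ADP formed by the decarboxylase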
Spn PMK inh: inhibitors of Streptococcus pneumoniae phosphomevalonate kinase; AID 539; purified PMK, PK/LDH-coupled NADH absorbance 340 nm; inhibition, % at 10 µM; 0.49% of 65,000 active;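 active means top-ranked compounds by inhibition in the single 10 µM screen, taking a fixed number of the strongest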
Abs 340nm: compounds absorbing at 340 nm; fold change at 10 µM; 65,000 tested, under 10 active; AID 708; compound absorbance at 340 nm, fold over control;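 active means at 10 µM dose, initial 340 nm absorbance at least 2 fold that of control wells; inactive means change under 2 fold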;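 further: initial absorbance extrapolated from kinetic A340 decline of NADH oxidation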
NADH enzymes: inhibitors of enzymes used to reach an NAD/NADH endpoint; coupled PK/LDH NADH assays, four targets; IC50, µM (top dose mostly 10 µM); 0.02% of 65,000 active; AID 774;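 active means single-dose screening hits from any of four coupled enzyme assays that gave an IC50 when retested across doses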;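 further: the DPM-DC format reads NADH fluorescence rather than 340 nm absorbance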
Hits are given with their value; . = inactive; / = not tested or not shown; + = active, no number.

SMILES	MK inhibit	Autofluor 339	DPM-DC inhibit	Spn PMK inh	Abs 340nm	NADH enzymes
COC(=O)Cn1c(CCC(=O)O)ccc1-c1ccccc1	.	2.2	/	.	.	.
O=C(COc1ccccc1)Nc1nnc(-c2ccc(Cl)s2)o1	.	2.1	/	.	.	.
c1ccc2oc(-c3nn4c(Cn5cnc6ccccc65)nnc4s3)cc2c1	.	2.2	.	.	.	.
CCOC(=O)N1CCN(C(=O)C2CCN(Cc3nc(-c4ccccc4C)oc3C)CC2)CC1	.	.	.	.	.	.
O=C(NCc1cccnc1)c1ccc2c(=O)n(CCCN3CCCC3=O)c(=S)[nH]c2c1	.	.	+	.	.	.
O=c1c2c3nc4ccccc4nc3n(Cc3ccccc3)c2ncn1Cc1ccco1	.	3.3	.	.	.	.
COc1ccc2cc(CN(C(=O)Nc3ccccc3)C3CCCC3)c(=O)[nH]c2c1	.	.	.	.	.	.
CCOC(=O)CC1(CC(=O)OCC)NC(=O)c2c(C)sc(C(=O)OCC)c2N1	.	2.96	/	.	.	.
S=c1[nH]nc(CSc2nc3ccccc3s2)o1	.	.	.	.	.	.
CC(C)(C)c1ccc(-c2nc(C#N)c(NCc3ccncc3)o2)cc1	.	.	.	.	.	.
CC(C)(C)c1cc(=O)n2c(C#N)c(C#N)nc2[nH]1	.	5	/	.	.	.
N#Cc1nc(Cc2ccccc2)oc1N1CCC(C(N)=O)CC1	.	.	.	.	.	.
COc1ccccc1Oc1c(C)oc2c(CN3CCN(C)CC3)c(O)ccc2c1=O	.	3.8	/	.	.	.
Cc1cc(=O)oc2cc(NC(=O)CCCC(=O)O)ccc12	.	5	/	.	.	.
COC(=O)NC1CSCC1OC(=O)CN1C(=O)c2ccccc2C1=O (configuration not stated)	.	.	.	.	.	.
CCCC(C(=O)NC1CCCC1)N(CC1CCCO1)C(=O)c1snc(C(N)=O)c1N (configuration not stated)	.	2.8	.	.	.	.
O=c1c2cc(N3CCOCC3)ccc2[nH]c(=S)n1CCCN1CCCCC1	.	2.1	.	.	.	.
O=C(CSc1nnc(-c2ccccc2)o1)Nc1ccccc1F	.	.	.	.	.	.
Cc1ccc(-c2cc(C(=O)NCCCn3ccnc3)c3cc(Br)ccc3n2)o1	.	2.9	.	.	.	.
CCCNC(=O)c1cc(S(=O)(=O)N2CCc3ccccc32)ccc1F	.	.	.	.	.	.
CCC(CC)NC(=O)c1n[nH]c(=O)c2ccccc12	.	.	.	.	.	.
COc1ccc(NC(=O)C2CCC(C)(C(=O)O)C2(C)C)cc1 (configuration not stated)	.	.	.	.	.	.
COc1cccc(NC(=O)c2oc3ccccc3c2NC(=O)c2ccc3c(c2)OCO3)c1	.	2.62	.	.	.	.
O=C(O)c1cc(-c2ccco2)nc2ccccc12	.	3.7	/	.	.	.
COc1ccccc1C(=O)N1CCN(c2nc3cc(C)c(C)cc3cc2C#N)CC1	.	2.8	.	.	.	.
SMILES	MK inhibit	Autofluor 339	DPM-DC inhibit	Spn PMK inh	Abs 340nm	NADH enzymes
O=C(CSc1nc2c(c(=O)n1-c1ccc(Cl)cc1)SCC2)NCc1ccco1	.	.	.	.	.	.
Cc1cc(C)c2nc(-c3ccccn3)cc(C(=O)NCc3ccco3)c2c1	.	3.6	/	.	.	.
CCOc1ccc(Nc2oc(-c3ccco3)nc2C#N)cc1	.	.	.	.	.	.
O=C(C(c1ccccc1)c1ccccc1)N1CCN(Cc2ccncc2)CC1	.	.	.	.	.	.
CCOc1ccc2[nH]c(=O)c(CN(CCO)C(=O)c3ccc(Br)cc3)cc2c1	.	2.6	.	42	.	.
Cc1cc2oc(=O)c3c(c2cc1OC(=O)c1ccco1)CCCC3	.	.	.	.	.	.
CC(=O)C(C)Oc1ccc2c3c(c(=O)oc2c1)CCCC3 (configuration not stated)	.	2.1	/	.	.	.
Cc1nn(C)cc1CN(C)C(=O)c1cc2nc(-c3ccco3)cc(C(F)(F)F)n2n1	.	2.7	.	.	.	.
Cc1nn2cc(-c3ccc(-c4ccccc4)cc3)nc2s1	.	2.2	.	.	.	.
COC(=O)c1[nH]c2ccc(C)cc2c1NC(=O)Nc1ccccc1OC	.	2.6	.	.	.	.
Cc1nn2c(c1-c1ccccc1)NC1=C(C(=O)CCC1)C2c1cccnc1 (configuration not stated)	.	3.8	/	.	.	.
COc1ccc2[nH]c(C)c(CN3CCC(C)CC3)c(=O)c2c1	.	.	.	.	.	.
COCC(C)n1c(C)cc(C(=O)COC(=O)c2ccc3ncsc3c2)c1C (configuration not stated)	.	.	.	.	.	.
O=C1NC(c2ccco2)Nc2ccccc21 (configuration not stated)	.	2.9	/	.	.	.
Cc1coc2c(C)c3oc(=O)c4c(c3cc12)CCC4	.	.	.	.	.	.
COCCCn1c(=N)c(C(=O)NCc2ccc3c(c2)OCO3)cc2c(=O)n3cccc(C)c3nc21	.	.	.	.	.	.
Cc1ccc(CC(CC(=O)O)C(=O)NC2CCCCC2)cc1 (configuration not stated)	.	.	.	.	.	.
Cc1nc2sc3c(NCc4ccco4)ncnc3c2c2c1COC(C)(C)C2	.	.	.	.	.	.
COc1ccc(-c2ccc(-c3nnc(Cc4ccc(OC)c(OC)c4)o3)cc2)cc1	.	2.6	.	.	.	.
COc1cccc(Cn2c(=S)[nH]c3ccc(N4CCOCC4)cc3c2=O)c1	.	3.7	+	.	.	.
N#Cc1nc(-c2cccs2)oc1NCc1ccccc1	.	2.4	/	.	.	.
COCCCn1c2nc3ccccc3nc2c2c(=O)n(Cc3ccccc3Cl)cnc21	.	2.9	.	.	.	.
CCc1cc2c(=O)c(-c3nc4ccccc4n3C)coc2c(CN2CCOCC2)c1O	.	.	.	.	.	.
C#CCNc1nc(CC)nc2c1nnn2Cc1ccccc1F	.	.	.	.	.	.
CCc1ccc(S(=O)(=O)NCCc2cn3ccsc3n2)s1	.	.	.	.	.	.
SMILES	MK inhibit	Autofluor 339	DPM-DC inhibit	Spn PMK inh	Abs 340nm	NADH enzymes
COc1ccc(C(c2nnnn2Cc2cccs2)N2CCN(c3ccccc3F)CC2)cc1OC (configuration not stated)	.	.	.	.	.	.
O=C(NCc1ccco1)Nc1ccc(Br)cc1	.	.	.	.	.	.
COc1ccc(CCNc2oc(-c3ccc(OC)c(OC)c3)nc2C#N)cc1	.	3.86	/	.	.	.
COc1ccc(NS(=O)(=O)c2coc(C(N)=O)c2)cc1Cl	.	.	.	.	.	.
CCOc1cc2[nH]c(=O)n(CCCN3CCCC3=O)c(=O)c2cc1OCC	.	2.3	.	.	.	.
CN(C)CCNC(=O)c1ccc2c(c1)N(Cc1ccc(F)cc1)CCS2	.	2	/	.	.	.
CCOc1ccc2nc(NCCNC(=O)CC)c(C#N)cc2c1	.	3.82	/	.	.	.
O=C(NCc1ccco1)c1cccc(-c2nnc(-c3ccccc3)o2)c1	.	.	.	.	.	.
CCOC(=O)C1CCCCN1Cc1ccc(F)c(Br)c1 (configuration not stated)	45	.	.	.	.	.

Screening results: PubChem BioAssay, SRMLSC
